The structures appear in SMILES notation. Several values for one entry are separate records, joined by “and”; a condition that tells them apart may be missing. Equal values may be shown once. Inconclusive results are not listed. Where a structure was tested more than once in an assay, its records may differ in their call. Activity calls are given as the source filed them. How the source made its calls, unless noted: active means hit-call score of the fitted dose curve at least 0.9, where 1 is the maximum; inconclusive means response in the unintended direction; inactive means score below 0.9.

In test [1] the target is Cellular tumor antigen p53 (Homo sapiens) (UniProt P04637). Nature of the test: TOX21_p53_BLA_p5_ratio: Tox21 HCT-116 p53 Agonism Beta-lactamase Assay, Ratio, Phase 5 (AID 2283599). The essentials:
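HCT-116 p53-bla cells (4000/well) plated 5 h, dosed with compound (217-fold DMSO dilution) for 16 h at 37 C; CCF4-AM substrate 2 h at room temperature. Activity is the 460/530 nm emission ratio (405 nm excitation), fitted in gain-of-signal direction versus DMSO.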

Test [2] has the same target. Nature of the test: TOX21_p53_BLA_p4_ratio: Tox21 HCT-116 p53 Agonism Beta-lactamase Assay, Ratio, Phase 4 (AID 2283601). The essentials: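 HCT-116 p53 beta-lactamase reporter cells (4000/well) preincubated 5 h, then compound (217-fold dilution of DMSO stock) for 16 h at 37C. CCF4-AM substrate added 2 h at room temperature; 460/530 nm emission ratio fitted upward versus DMSO.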

For test [3], the target named is PGR (gene 5241) (UniProt P06401). Nature of the test: TOX21_PR_BLA_Followup_Antagonist_ratio: Tox21 HEK293 Progesterone Receptor (PR) Antagonism Beta-lactamase Follow-Up Assay, Ratio (AID 2283934).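 Further: PR-UAS-bla HEK293T cells stimulated with 1 nM R5020 agonist for 16 hr.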 The method in brief: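 Measured in PR-UAS-bla HEK293T cells co-treated with compound and 1 nM promegestone for 16 hr; beta-lactamase ratio read after 2 h FRET substrate loading, with parallel CellTiter-Glo cytotoxicity.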

The nature of test [4]: TOX21_PR_BLA_Followup_Agonist_viability: Viability Assessment in the Tox21 HEK293 Progesterone Receptor (PR) Agonism Beta-lactamase Follow-Up Assay (AID 2283935).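 Further: signal loss means lower viability so actives are cytotoxic.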 The method in brief: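 Viability is read as CellTiter-Glo luminescence, where loss of signal indicates cytotoxicity. The cells are PR-UAS-bla HEK293T given compounds for 16 hr at 37C and 5% CO2, in the same wells used for the bla readout.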

Test [5] is described as follows: TOX21_PR_BLA_Followup_Antagonist_viability: Viability Assessment in the Tox21 HEK293 Progesterone Receptor (PR) Antagonism Beta-lactamase Follow-Up Assay (AID 2283936).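 Further: cells exposed to compound with R5020 agonist for 16 h; hits lower the luminescence signal meaning cytotoxicity.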 The essentials: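 PR-UAS-bla HEK293T cells in medium with 2% charcoal-stripped FBS were treated with compounds plus R5020 for 16 hr at 37C. After the beta-lactamase read, CellTiter-Glo was added to the same wells and luminescence read after 30 min at room temperature.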

Test [6] is described as follows: TOX21_PR_LUC_Followup_Antagonist_viability: Viability Assessment in the Tox21 HEK293 Progesterone Receptor (PR) Antagonism Luciferase Follow-Up Assay (AID 2283940). The essentials: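 Loss of CellTiter-Glo ATP signal indicates cytotoxicity in HEK293-PR-A-luc cells grown in 10% charcoal-stripped FBS medium, seeded 3,000 per well and incubated 16 h with compound at 37C.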

The nature of test [7]: TOX21_PR_LUC_Followup_Agonist_viability: Viability Assessment in the Tox21 HEK293 Progesterone Receptor (PR) Agonism Luciferase Follow-Up Assay (AID 2283941).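 Further: loss of signal means cytotoxicity so actives lower viability.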 The method in brief: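 Seeding: HEK293-PR-A-luc, 3,000 cells/well, 5 h at 37C. Treatment: compound in DMSO, 16 h, 37C. Read: CellTiter-Glo ATP luminescence, signal loss taken as lower viability.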
Test [8] concerns the target PGR (gene 5241) (UniProt P06401). Nature of the test: TOX21_PR_BLA_Followup_Agonist_ratio: Tox21 HEK293 Progesterone Receptor (PR) Agonism Beta-lactamase Follow-Up Assay, Ratio (AID 2283933). The method in brief: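 Ratio-based beta-lactamase reporter signal after 16 hr compound treatment of PR-UAS-bla HEK293T cells at 37C. Substrate loading lasted 2 hr at room temperature.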

Test [9] has the same target. Nature of the test: TOX21_PR_LUC_Followup_Agonist: Tox21 HEK293 Progesterone Receptor (PR) Agonism Luciferase Follow-Up Assay (AID 2283937; active means hit-call score of the fitted dose curve at least 0.9, where 1 is the maximum; inactive means score below 0.9). The essentials: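 In HEK293 cells stably expressing PR-A with a luciferase reporter, compounds were incubated 16 h at 37C, and induced luminescence was quantified with ONE-Glo, multiplexed with cell viability.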
In test [10] the target is Nucleoli Translocation, AR (gene 367) (UniProt P10275). Briefly: UPITT_HCI_U2OS_AR_TIF2_Nucleoli_Antagonist: University of Pittsburgh U2OS Androgen Receptor-Transcriptional Intermediary Factor 2 (AR-TIF2) Antagonism High Content Imaging Assay for Nucleoli Translocation (AID 2283997). The essentials:
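Compounds are added at 20 uM final concentration in 0.2% DMSO to U2OS cells carrying AR-RFP and TIF2-GFP fusions. Nucleolar AR-RFP fluorescence is then quantified by automated imaging. Antagonism is fitted positively against DHT baseline.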

Test [11] has the same target. Nature of the test: UPITT_HCI_U2OS_AR_TIF2_Nucleoli_Agonist: University of Pittsburgh U2OS Androgen Receptor-Transcriptional Intermediary Factor 2 (AR-TIF2) Agonism High Content Imaging Assay for Nucleoli Translocation (AID 2283998). The method in brief: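 Cells express human AR fused to red fluorescent protein and TIF2 fused to GFP. Red fluorescence in the nucleolar region was quantified by high-content imaging and fitted as gain-of-signal against a DMSO baseline. Compounds were tested at 0.195 to 50 uM final (0.5% DMSO).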

Test [12] deals with Ratio of Nucleoli Translocation and Cytoplasm, AR (gene 367) (UniProt P10275). Briefly: UPITT_HCI_U2OS_AR_TIF2_Nucleoli_Cytoplasm_Ratio_Antagonist: University of Pittsburgh U2OS Androgen Receptor-Transcriptional Intermediary Factor 2 (AR-TIF2) Antagonism High Content Imaging Assay for Ratio of Nucleoli Translocation and Cytoplasm (AID 2283999).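 Further: antagonists lower the DHT-driven ratio of nucleolar to cytoplasmic red signal.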 The essentials: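 This antagonist-mode endpoint tracks AR-RFP localisation, the nucleolus-to-cytoplasm intensity ratio, in TIF2-GFP-coexpressing U2OS cells. DMSO stays at or below 0.5%; testing spans 20 uM single-dose and 0.195–50 uM series, with DHT setting the activity baseline.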

Test [13] has the same target. Nature of the test: UPITT_HCI_U2OS_AR_TIF2_Nucleoli_Cytoplasm_Ratio_Agonist: University of Pittsburgh U2OS Androgen Receptor-Transcriptional Intermediary Factor 2 (AR-TIF2) Agonism High Content Imaging Assay for Ratio of Nucleoli Translocation and Cytoplasm (AID 2284000).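 Further: hits raise the red nucleolar to cytoplasm ratio above vehicle.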 The method in brief:
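Human osteosarcoma U2OS line, AR-RFP plus TIF2-GFP; compounds 0.195–50 uM final, 0.5% DMSO. Readout: nucleolar/cytoplasmic RFP ratio by HCI, positive direction vs DMSO baseline.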

Test [14] can be described thus: CCTE_Mundy_HCI_hN2_NOG_NeuriteCount: CCTE's Neurite Outgrowth Assay in human hN2 cells for Neurite Count, Mundy Lab (AID 2284219). The essentials:
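In this morphology assay, hNP1-derived neurons received test chemical 2 h post-plating and were fixed two days later in warm paraformaldehyde/sucrose containing Hoechst 33342. Neurites, labelled by rabbit anti-βIII-tubulin (1:800) and Alexa Fluor-488 (1:500), were counted automatically.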

Test [15] is described as follows: CCTE_Mundy_HCI_hN2_NOG_NeuriteLength: CCTE's Neurite Outgrowth Assay in human hN2 cells for Neurite Length, Mundy Lab (AID 2284220). The method in brief: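 Read-out is neurite length from high-content imaging of βIII-tubulin/Alexa Fluor-488-labelled neurons, referenced to DMSO controls.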
Test [16] can be described thus: CCTE_Mundy_HCI_hN2_NOG_NeuronCount: CCTE's Neurite Outgrowth Assay in human hN2 cells for Neuron Count, Mundy Lab (AID 2284221). The essentials:
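Read-out is the number of betaIII-tubulin-positive neurons imaged by automated high-content analysis, with DMSO as negative control.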

Chain of Cellular tumor antigen p53 (Homo sapiens) (P04637 whole entry, looked up): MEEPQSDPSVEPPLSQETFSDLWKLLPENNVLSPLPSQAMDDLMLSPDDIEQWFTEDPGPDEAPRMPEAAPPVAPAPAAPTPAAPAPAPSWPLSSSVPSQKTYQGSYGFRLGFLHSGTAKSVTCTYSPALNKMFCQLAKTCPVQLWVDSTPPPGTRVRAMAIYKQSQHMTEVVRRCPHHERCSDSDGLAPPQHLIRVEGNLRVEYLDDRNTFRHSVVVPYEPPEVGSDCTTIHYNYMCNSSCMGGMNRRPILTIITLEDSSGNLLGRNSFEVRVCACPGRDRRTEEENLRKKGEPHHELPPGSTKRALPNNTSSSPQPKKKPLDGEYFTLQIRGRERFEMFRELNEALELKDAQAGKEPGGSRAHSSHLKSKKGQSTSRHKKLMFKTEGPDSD
Chain of PGR (gene 5241) (P06401 whole entry, looked up): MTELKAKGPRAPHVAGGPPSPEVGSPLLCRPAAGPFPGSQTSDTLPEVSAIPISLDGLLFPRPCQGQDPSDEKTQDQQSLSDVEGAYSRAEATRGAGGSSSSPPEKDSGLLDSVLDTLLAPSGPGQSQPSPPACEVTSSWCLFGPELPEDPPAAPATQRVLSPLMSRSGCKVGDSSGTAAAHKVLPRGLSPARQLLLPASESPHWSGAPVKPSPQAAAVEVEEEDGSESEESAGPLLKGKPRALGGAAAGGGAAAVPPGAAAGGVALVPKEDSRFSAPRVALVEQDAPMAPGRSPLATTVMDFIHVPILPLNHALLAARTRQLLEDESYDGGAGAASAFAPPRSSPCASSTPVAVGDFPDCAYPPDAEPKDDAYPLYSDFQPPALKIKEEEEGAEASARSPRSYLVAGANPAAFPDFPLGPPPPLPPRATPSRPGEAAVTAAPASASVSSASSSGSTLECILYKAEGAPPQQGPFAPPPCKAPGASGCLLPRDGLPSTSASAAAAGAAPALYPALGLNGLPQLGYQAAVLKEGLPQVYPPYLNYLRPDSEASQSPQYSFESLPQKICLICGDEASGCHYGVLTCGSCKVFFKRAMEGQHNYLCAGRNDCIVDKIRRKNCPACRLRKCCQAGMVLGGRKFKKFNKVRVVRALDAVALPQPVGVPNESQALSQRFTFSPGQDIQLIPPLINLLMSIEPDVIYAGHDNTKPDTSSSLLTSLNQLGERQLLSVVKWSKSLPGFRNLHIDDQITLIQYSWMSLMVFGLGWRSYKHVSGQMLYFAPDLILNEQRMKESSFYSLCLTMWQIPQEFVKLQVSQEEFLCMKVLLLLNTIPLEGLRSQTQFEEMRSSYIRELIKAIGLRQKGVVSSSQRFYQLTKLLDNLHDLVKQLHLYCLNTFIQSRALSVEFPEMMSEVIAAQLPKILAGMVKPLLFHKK
Chain of Nucleoli Translocation, AR (gene 367) (P10275 whole entry, looked up, the tested form may be a part): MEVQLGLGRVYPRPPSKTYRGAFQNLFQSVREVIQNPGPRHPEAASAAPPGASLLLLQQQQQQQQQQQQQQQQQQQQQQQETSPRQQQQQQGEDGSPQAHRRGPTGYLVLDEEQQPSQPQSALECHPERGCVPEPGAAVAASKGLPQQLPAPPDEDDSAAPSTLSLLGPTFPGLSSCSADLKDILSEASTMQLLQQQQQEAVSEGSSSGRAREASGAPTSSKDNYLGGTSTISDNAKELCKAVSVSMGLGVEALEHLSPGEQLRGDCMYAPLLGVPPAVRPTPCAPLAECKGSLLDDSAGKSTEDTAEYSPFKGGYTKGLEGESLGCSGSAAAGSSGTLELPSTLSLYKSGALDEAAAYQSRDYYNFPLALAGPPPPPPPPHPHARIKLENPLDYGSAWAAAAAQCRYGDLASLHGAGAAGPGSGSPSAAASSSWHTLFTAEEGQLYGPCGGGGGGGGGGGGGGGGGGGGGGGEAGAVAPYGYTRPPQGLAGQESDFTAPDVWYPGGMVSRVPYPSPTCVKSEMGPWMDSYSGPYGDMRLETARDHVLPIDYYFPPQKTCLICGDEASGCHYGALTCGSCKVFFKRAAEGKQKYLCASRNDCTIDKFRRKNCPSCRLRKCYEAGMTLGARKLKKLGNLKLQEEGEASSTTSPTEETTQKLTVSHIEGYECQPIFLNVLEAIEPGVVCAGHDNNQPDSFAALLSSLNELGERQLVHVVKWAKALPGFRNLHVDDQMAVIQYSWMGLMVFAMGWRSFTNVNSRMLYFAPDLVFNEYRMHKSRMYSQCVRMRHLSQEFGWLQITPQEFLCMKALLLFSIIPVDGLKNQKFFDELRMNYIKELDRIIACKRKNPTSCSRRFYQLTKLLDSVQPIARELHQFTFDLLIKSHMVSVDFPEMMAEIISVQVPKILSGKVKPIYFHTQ
Chain of Ratio of Nucleoli Translocation and Cytoplasm, AR (gene 367) (P10275 whole entry, looked up): as the sequence (P10275 whole entry, looked up, the tested form may be a part) above

In the case of `NC1CCC(CC2CCC(N)CC2)CC1` (stereo not given), in [1], the outcome was inactive.

`NC(=O)OCCCc1ccccc1`: the outcome in test [1] and in test [2] was inactive.

As for `CN(CCO)CCO`, the result in [2] was inactive.

For `CCN(Cc1ccc(Cl)nc1)/C(=C/[N+](=O)[O-])NC`, the result in test [1] and in test [2] was inactive.

A word on the AC50: it is the midpoint of the concentration-response curve, whichever way the signal moves. `CCCCCCCCCCn1cc[n+](C)c1`: the AC50 in test [1] is 15.5 µM (active); in test [2] it was 45.6 µM (active) and 21.5 µM (active) and 46 µM (active). Besides, the outcome in test [1] and in [2] was inactive.

For `O=C1CN=C(c2ccccc2)c2cc(Cl)ccc2N1CC1CC1`, the AC50 in the test with PGR (gene 5241) [3] was 23 µM (active). The compound was called inactive in test [4], in test [5], in [6] and in test [7].

On to `C[C@]12Cc3cn[nH]c3C[C@@H]1CC[C@@H]1[C@@H]2CC[C@@]2(C)[C@H]1CC[C@]2(C)O`, for which the AC50 is 6.44 µM (active) with PGR (gene 5241) [8] and 3.48 µM (active) with PGR (gene 5241) [9]. Further, the outcome (in the test with PGR (gene 5241) [3]; in test [4]; in [5]; in test [6]; in test [7]) was inactive.

In the case of `C[n+]1ccc(-c2cc[n+](C)cc2)cc1`, the compound was called inactive in test [10], in test [11], in [12], in [13], in [14] and in test [15]. In test [16], the concentration at half-maximal activity (AC50) is 50 µM (active).

Regarding `CC1COC2(c3ccccc3Cl)c3cc(Cl)ccc3NC(=O)CN12` (stereo not given), the outcome (in the test with PGR (gene 5241) [3]; in [4]; in test [5]; in [6]) was inactive.

In the case of `C[C@]12CC[C@H]3[C@@H](CCC4=CC(=O)CC[C@@]43C)[C@@H]1CC[C@@H]2O`, in [2], the outcome was inactive.

In the case of `Nc1ccc(Cl)cc1C(=O)c1ccccc1F`, the outcome (with PGR (gene 5241) [8]; in test [4]; in test [5]; in the test with PGR (gene 5241) [9]; in test [6]; in test [7]) was inactive. Moreover, the AC50 with PGR (gene 5241) [3] is 17.3 µM (active).

In the case of `CCCCC(CC)COC(=O)c1cc(Br)c(Br)c(Br)c1Br` (stereo not given), the compound was called inactive in [10], in test [11], in test [12] and in test [13].

Turning to `O=c1[nH]c2c(c(=O)n1C1CCCCC1)CCC2`, the compound was classed as inactive in test [10], in test [11] and in [13].

In the case of `O=C(O)CCCCCCNC1c2ccccc2CCc2ccccc21`, the outcome in test [2] was inactive.

Consider `Clc1c(Cl)c(Cl)c2c(c1Cl)Oc1c(Cl)c(Cl)c(Cl)c(Cl)c1O2`, for which the compound was classed as inactive in test [11], in test [12] and in test [13].

Regarding `O=S1OC[C@@H]2[C@H](CO1)[C@]1(Cl)C(Cl)=C(Cl)[C@]2(Cl)C1(Cl)Cl` (stereo not given in full), the compound was classed as inactive in test [10], in test [11], in test [12] and in [13].

On to `COP(=S)(OC)SCC(=O)N(C)C=O`, for which the compound was classed as inactive in test [10], in [11], in test [12] and in test [13].

The record behind these values is PubChem BioAssay (EPA / NIEHS).
